Structures are written as SMILES. Where “and” joins values, the source holds several entries; their conditions need not be identical. Identical values can stand only once. Results filed as inconclusive are left out. A structure can be active in one record and inactive in another. Calls of active or inactive are those of the source. Calls come from the whole dose curve; as a rule, active = well fitted curve in either direction with a large enough effect; inconclusive = small, poorly fitted or top-dose-only effect; inactive = flat fitted curve, though single readings scatter.

The target in the assay is Lysosomal alpha-glucosidase (Homo sapiens) (UniProt P10253). In words: Confirmation of Inhibitors and Activators of Purified Human alpha-Glucosidase (AID 2115). The settings on record: purified human GAA enzyme activity; series mostly up to 76.2 µM; activity change, negative = inhibition: at the top concentration. The source says:
NIH Chemical Genomics Center [NCGC]
NIH Molecular Libraries Probe Production centers Network [MLPCN]
Assay Submitter (PI): Wei Zheng
Alpha-glucosidase is responsible for hydrolysis of terminal, non-reducing 1,4-linked alpha-D-glucose residues with release of alpha-D-glucose. It is a lysosomal hydrolase that is required for the degradation of a small percentage (1-3%) of cellular glycogen in human. Deficiency of this enzyme results in glycogen-storage disease type II (GSDII), also referred to as Pompe disease, an autosomal recessive disorder. Structurally normal glycogen is accumulated in lysosomes and cytoplasm in affected patients, primarily in muscle tissues. Excessive glycogen storage within lysosomes may interrupt normal functioning of other organelles and leads to cellular injury. In turn, this leads to enlargement and dysfunction of the entire organ involved (eg, cardiomyopathy and muscle weakness).
It has reported that the improper folding and trafficking of alpha-glucosidase resulting from the genetic mutations may account for a significant number of Pompe patients. […] We optimized this alpha-glucosidase assay in 1536-well plate format for identifying the novel small molecule inhibitors with the structures other than the sugar analogs in order to develop the new pharmacological chaperones.
NCGC Assay Protocol Summary:
This is a fluorogenic enzyme assay with 4-methylumbelliferyl-alpha-D-[…] as the substrate and human […] as the enzyme preparation. Upon the hydrolysis of this fluorogenic substrate, the resulting product, 1. 4-methyllumbelliferone, can be excited at 365 nm and emits at 440 nm which can be detected by a standard fluorescence plate reader. Data were normalized to the controls for basal activity (without enzyme) and 100% activity (with enzyme). The AC50 values were determined from concentration-response data modeled with the standard Hill equation.
Assay buffer: 50 mM citric acid (titrated with potassium phosphate to pH 5.0), 0.005% Tween-20, pH 5.0. (pH 5.0 is an optimal condition for this enzyme assay)
1536-well assay protocol for the human alpha-glucosidase:
(1) Add 2 ul/well of enzyme (4 nM final)
(2) Add 23 nL compounds in DMSO solution. The final titration was 0.7 nM to 77 uM.
(3) Add 1 ul of substrate (400 uM final)
(4) Incubate at room temperature for 20 min.
(5) Add 2 ul stop solution (1M NaOH and 1M Glycine mixture, pH 10)
(6) Detect the assay plate in a ViewLux plate reader (PerkinElmer) with Ex=365 nm and Em=440nm.
Keywords: Alpha-glucosidase, Pompe Disease, pharmacological chaperone, chaperone therapy, high throughput screening, alpha-glucosidase inhibitor, MLSMR, MLSCN, NIH Roadmap, qHTS and NCGC
On to `CC(=O)c1ccc(N2CCN(S(=O)(=O)c3ccc4c(c3)CC(=O)N4)CC2)cc1`, for which the Potency was 730 nM (active) and 749 nM (active) and 819 nM (active).

Regarding `Cc1ccc(N2CCN(S(=O)(=O)c3ccc4c(c3)CC(=O)N4)CC2)cc1`, the “activity change, negative = inhibition” value is -1.54% [at 144 µM] (inactive).

As to `O=C1Cc2cc(S(=O)(=O)N3CCNCC3)ccc2N1`, the “activity change, negative = inhibition” value is -7.88% (inactive).

In the case of `CC(=O)c1ccc(N2CCN(S(=O)(=O)c3ccc4c(c3)oc(=O)n4C)CC2)cc1`, the “activity change, negative = inhibition” value was -0.854% (inactive).

As to `O=C1Cc2cc(S(=O)(=O)N3CCN(c4ccc(O)cc4)CC3)ccc2N1`, the Potency was 1.88 µM (active).

Take `CC(=O)c1ccc(N2CCN(S(=O)(=O)c3ccc4c(c3)CCC(=O)N4)CC2)cc1`: the “activity change, negative = inhibition” value was -6.19% (inactive).

Take `CC(=O)c1ccc(N2CCN(S(=O)(=O)c3cc4c(cc3Cl)NC(=O)C4)CC2)cc1`: the Potency is 1.63 µM (active) and 4.61 µM (active).

Regarding `O=C1Cc2cc(S(=O)(=O)N3CCN(c4ccc([N+](=O)[O-])cc4)CC3)ccc2N1`, the Potency was 3.66 µM (active).

With `O=C1Cc2cc(S(=O)(=O)N3CCN(c4ccc(CO)cc4)CC3)ccc2N1`, the Potency is 13 µM (active).

As for `CC(=O)c1ccc(N2CCN(S(=O)(=O)c3ccc4[nH]c(=O)oc4c3)CC2)cc1`, the “activity change, negative = inhibition” value is -9% (inactive).

Take `N#Cc1ccc(N2CCN(S(=O)(=O)c3ccc4c(c3)CC(=O)N4)CC2)cc1`: the Potency was 2.91 µM (active).

With `CC(=O)c1ccc(N2CCN(S(=O)(=O)c3ccc4c(c3)C(=O)OC4)CC2)cc1`, the “activity change, negative = inhibition” value is -4.1% (inactive).

As for `CC(=O)c1ccc(N2CCN(S(=O)(=O)c3ccc4c(c3)OCC(=O)N4)CC2)cc1`, the “activity change, negative = inhibition” value is 0.582% (inactive).

On to `O=C1Cc2cc(S(=O)(=O)N3CCN(c4cccc(C(F)(F)F)c4)CC3)ccc2N1`, for which the Potency is 14.9 µM (active).

Turning to `COc1ccc(N2CCN(S(=O)(=O)c3ccc4c(c3)CC(=O)N4)CC2)cc1`, the Potency was 23.7 µM (active).

As for `CC(=O)c1ccc(N2CCN(C(=O)c3ccc4c(c3)CCC(=O)N4)CC2)cc1`, the “activity change, negative = inhibition” value is -2.3% (inactive).

Turning to `O=Cc1ccc(N2CCN(S(=O)(=O)c3ccc4c(c3)CC(=O)N4)CC2)cc1`, the Potency was 3.66 µM (active).

On to `CC(=O)c1ccc(N2CCN(S(=O)(=O)c3ccc4c(c3)C(Cl)(Cl)C(=O)N4)CC2)cc1`, for which the Potency was 32.6 µM (active) and inactive.

In the case of `CC(=O)c1ccc(N2CCN(S(=O)(=O)c3ccc4c(c3)CCCC(=O)N4)CC2)cc1`, the “activity change, negative = inhibition” value is -3.1% (inactive).

Take `CC(=O)Nc1ccc(S(=O)(=O)N2CCN(c3ccc(C(C)=O)cc3)CC2)cc1`: the “activity change, negative = inhibition” value was -7.6% (inactive).

For the compound `CC(=O)c1ccc(N2CCN(S(=O)(=O)c3ccc4c(c3)CC(C)N4C(C)=O)CC2)cc1` (configuration not stated), the “activity change, negative = inhibition” value is -2.39% (inactive).

Regarding `CC(=O)c1ccc(N2CCN(C(=O)c3ccc4c(c3)CC(=O)N4)CC2)cc1`, the “activity change, negative = inhibition” value was -3.41% (inactive).

`CC(=O)c1ccc(N2CCN(S(=O)(=O)c3ccc4c(c3)n(C)c(=O)n4C)CC2)cc1`: the “activity change, negative = inhibition” value is -4.43% (inactive).

`CC(=O)c1ccc(N2CCN(S(=O)(=O)c3ccc(N4CCCC4=O)cc3)CC2)cc1`: the “activity change, negative = inhibition” value was -3.95% (inactive).

For `CC(=O)N1CCN(S(=O)(=O)c2ccc3c(c2)CC(=O)N3)CC1`, the Potency was 11.9 µM (active).

On to `CC(=O)c1ccc(N2CCN(S(=O)(=O)c3ccc4c(c3)CCCN4C(C)=O)CC2)cc1`, for which the “activity change, negative = inhibition” value is -8.63% (inactive).

For `CC(=O)c1ccc(N2CCN(S(=O)(=O)c3ccc4[nH]c(=O)[nH]c4c3)CC2)cc1`, the “activity change, negative = inhibition” value is -12.1% (inactive).

For the origin of these results see PubChem BioAssay (NCATS).
